Source: PMC7819943, “Rice protein-binding microarrays: a tool to detect cis-acting elements near promoter regions in rice”
The full ranking holds about 39,000 sequences; the median of “fluorescence intensity (a.u.)” is about 4,300, and the highest 2% start at about 39,000. The sample as a whole holds a higher share of the highest values than the screen did.

target: T1, OsSMF1 (Oryza sativa, UniProt Q6ZLB0 1-436); assay: protein-binding microarray (RPBM); PBS, 2% BSA, 51.3 ng/ul salmon testes DNA, 50 uM zinc acetate, 200 nM TF, 25 C, 1 h; high values mean tight binding; details: protein: recombinant; tags: N-terminal polyhistidine and DsRed monomer fusion (pET32a); chain copies: 2; label: CyDye5-dUTP incorporated in the synthesized complementary strand; 3' TTTTT single-stranded linker to array surface; dsDNA, one strand shown
T1 sequence: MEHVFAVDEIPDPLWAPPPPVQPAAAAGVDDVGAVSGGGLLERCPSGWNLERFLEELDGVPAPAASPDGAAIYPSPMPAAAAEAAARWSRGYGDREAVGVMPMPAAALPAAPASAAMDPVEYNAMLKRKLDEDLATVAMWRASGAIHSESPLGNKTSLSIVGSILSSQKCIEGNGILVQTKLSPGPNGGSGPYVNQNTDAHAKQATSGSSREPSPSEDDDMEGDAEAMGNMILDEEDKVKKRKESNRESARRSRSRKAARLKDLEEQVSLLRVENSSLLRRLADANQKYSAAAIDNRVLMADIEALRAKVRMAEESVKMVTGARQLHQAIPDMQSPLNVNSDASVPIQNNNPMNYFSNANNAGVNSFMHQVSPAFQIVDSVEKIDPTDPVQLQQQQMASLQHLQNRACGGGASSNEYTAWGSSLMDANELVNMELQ
Summary of the method: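 Per-feature fluorescence intensity (arbitrary units), read on an Axon 4000B scanner, is the binding signal. Transcription factors carrying an N-terminal polyhistidine tag and DsRed fusion were expressed in E. coli BL21-CodonPlus and purified on Ni–NTA. A custom Agilent array, made double-stranded by primer extension with Cy5-dUTP and blocked with 2% BSA, was incubated with 200 nM protein in PBS, 2% BSA, salmon testes DNA and 50 µM zinc acetate at 25 °C for 1 h and then washed.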

Point of comparison: “AAAATGTCATGTAACTACGCCATTGGACCATAAATATTTTCGGAGTCACCTAGTGCAG”, binding signal 13600 fluorescence intensity (a.u.). Against it:
- GAGCGAGGCGAGGGTGGGGAGGCGGAGGAGGATGTCCAGGCGGAGTCACCTAGTGCAG — lower, 4580 fluorescence intensity (a.u.)
- ATTTGATAAATGGGATGCCACGTGTACACCACGTCAACAGCGGAGTCACCTAGTGCAG — higher, 31000 fluorescence intensity (a.u.)
- GATCAGATCGCACGCTGAGACGTATAGACGACGTGGGTCCCGGAGTCACCTAGTGCAG — lower, 4650 fluorescence intensity (a.u.)
- TGTTTGTATAATTTTGAGTTATCAACAGTCGCGATGGAGACGGAGTCACCTAGTGCAG — higher, 24900 fluorescence intensity (a.u.)
- CAAGTACCCAACCCGCGTCGTCATCGTCGTCTTCCTACTTCGGAGTCACCTAGTGCAG — lower, 5510 fluorescence intensity (a.u.)
- AATATGGATTATTACCAAGAATTTATCCGTTGTTTTGCTACGGAGTCACCTAGTGCAG — higher, 40700 fluorescence intensity (a.u.)
- CAGACGGATTATGTAATTTGTTTTATTATTAATTAGTCTACGGAGTCACCTAGTGCAG — lower, 3890 fluorescence intensity (a.u.)
- TGTATTTGCTACCGTTTTCCAATATGTACCGTCATGTTTCCGGAGTCACCTAGTGCAG — lower, 3920 fluorescence intensity (a.u.)
- ATATTATATTAAATTTGTAGTTTTACGATAATATGGTAAACGGAGTCACCTAGTGCAG — higher, 25400 fluorescence intensity (a.u.)
- TTATTATTAGTAAATATGTAGTTTTACGATATTTAGTCTTCGGAGTCACCTAGTGCAG — higher, 44400 fluorescence intensity (a.u.)
- TACGAATTATGTAATTTGTTTTGTTATTAGTGTACATCTACGGAGTCACCTAGTGCAG — lower, 4070 fluorescence intensity (a.u.)
- TACGGAACCTGTAATTTGTTTTGTTATTAGTCTACATTTACGGAGTCACCTAGTGCAG — higher, 45800 fluorescence intensity (a.u.)
- TATGGATGGGTTTTATTAATAGTCTACGTTTAATATTTATCGGAGTCACCTAGTGCAG — lower, 4490 fluorescence intensity (a.u.)
- TTTCTCGGAATTTCTGGAAATTTTCTTGGAATTAGTAGAACGGAGTCACCTAGTGCAG — higher, 65500 fluorescence intensity (a.u.)
- ATTATTTAAGTGATGATATGTAAATAACGAGTGAAGTTTTCGGAGTCACCTAGTGCAG — lower, 3400 fluorescence intensity (a.u.)
- GAGAGAATCTTGGAACGATTAGTAGTACATAAAGTAGAATCGGAGTCACCTAGTGCAG — lower, 3650 fluorescence intensity (a.u.)
- TATTCTGATTGGAACTTATGAGTCTTGAATTCTTGATTCTCGGAGTCACCTAGTGCAG — higher, 29700 fluorescence intensity (a.u.)
- CTCGCTCGCCTGCCTCCCCACCTCACCAGCTCACCCCACGCGGAGTCACCTAGTGCAG — lower, 4810 fluorescence intensity (a.u.)
- TCAAGATCCAACAGCTTGTCTCGTGCTCGTCACAGCTTCTCGGAGTCACCTAGTGCAG — lower, 3230 fluorescence intensity (a.u.)
- GCAAGAGATCCGAGAAGAGCAACATAACCCACAGGCCGCTCGGAGTCACCTAGTGCAG — lower, 3720 fluorescence intensity (a.u.)
- CCCCACCGACGGCGTGCAAAGCGGCCACCCAGCTCGACGCCGGAGTCACCTAGTGCAG — lower, 8120 fluorescence intensity (a.u.)
- TTAGTATTTAAAATTTAAAAGCAAAGTCATTCTCCTTCTACGGAGTCACCTAGTGCAG — lower, 8610 fluorescence intensity (a.u.)
- TGGGTGTAATTGTTTCCTCGATTTCGCTGGCATGTACTTTCGGAGTCACCTAGTGCAG — lower, 3780 fluorescence intensity (a.u.)
- GGATGGACGTGTGGGGCCTCGCCGTCAGCATTTGCTCCTTCGGAGTCACCTAGTGCAG — lower, 4560 fluorescence intensity (a.u.)
- GCGTACGGCTGCCTAATGCAGAGCCTGACGTGGCGAGCTGCGGAGTCACCTAGTGCAG — higher, 17400 fluorescence intensity (a.u.)
- GATAAAGGTCTCTATTTGCATGACATATATCGTTACTATACGGAGTCACCTAGTGCAG — lower, 3570 fluorescence intensity (a.u.)
- CTCCAGCAGCTGCTCGCTCGTCATCACCGCGATGCTGCCGCGGAGTCACCTAGTGCAG — lower, 3490 fluorescence intensity (a.u.)
- TTGGCGGTGATCGAGGTTAGACATCTCACCGTCAATCTTGCGGAGTCACCTAGTGCAG — lower, 3180 fluorescence intensity (a.u.)
- AGACCACATAGAATGGAAGCGTCATCAGTTTCCACGCAATCGGAGTCACCTAGTGCAG — lower, 6480 fluorescence intensity (a.u.)
- CGTCAGCCTGCAATCGCTTTCTGGGCCCAATAGTACGGGCCGGAGTCACCTAGTGCAG — lower, 8490 fluorescence intensity (a.u.)
- AACTTTCATAAGCAAAATATCAAACGACTTATAATTTTATCGGAGTCACCTAGTGCAG — higher, 26300 fluorescence intensity (a.u.)
- ACTTTGTACTAGTTTTCATATTATGTCATTCTTTAACCATCGGAGTCACCTAGTGCAG — lower, 3650 fluorescence intensity (a.u.)
- TTTCTTTGGTTCAGCTGAACCATTATTTGTTGTTTTACTTCGGAGTCACCTAGTGCAG — higher, 40700 fluorescence intensity (a.u.)
- AAAATTTAATACGACGAATGTTCAAACGGTGCAAGCAAAACGGAGTCACCTAGTGCAG — higher, 45000 fluorescence intensity (a.u.)
- AGATCAGCAAGCGAACTGAATTTAATCAAATGTACTAGTACGGAGTCACCTAGTGCAG — higher, 23000 fluorescence intensity (a.u.)
- TTTGTACTCATTTTATTACAACATGAACAAACCCTTCTTTCGGAGTCACCTAGTGCAG — lower, 3500 fluorescence intensity (a.u.)
- GAAGCCCTAGCCTAGGAGTGAGAGGTCCCACGTCTTCCCCCGGAGTCACCTAGTGCAG — lower, 3780 fluorescence intensity (a.u.)
- TTAATAATAGCCATGTGCGTCATTAGACGGTAGTACGATCCGGAGTCACCTAGTGCAG — lower, 5910 fluorescence intensity (a.u.)
- TGTATAATACATGCCCACGCATTCGCGCGGGCTACCCTCCCGGAGTCACCTAGTGCAG — lower, 3530 fluorescence intensity (a.u.)
- CATGCAGTCAATAGTGTGACTGTAACTTAAACGGTCACACCGGAGTCACCTAGTGCAG — lower, 3750 fluorescence intensity (a.u.)
- GGGCCTCCCCTCCTCCCTTCGCTGGCGAGAGGACGGAGACCGGAGTCACCTAGTGCAG — lower, 3400 fluorescence intensity (a.u.)
- GATATATCCACATCAGCGTGCATACAAGTGTGTCAAAGCTCGGAGTCACCTAGTGCAG — lower, 8160 fluorescence intensity (a.u.)
- CATCAAACAACCAGTTTCTTAGGATGTCTTTTAACCGTGACGGAGTCACCTAGTGCAG — higher, 23200 fluorescence intensity (a.u.)
- AACCCCAGAAACCAGAGGCGGGCTGGTTGATCCATTCTTTCGGAGTCACCTAGTGCAG — higher, 45000 fluorescence intensity (a.u.)
- TCACCCCTGAGAAAGACACGTCTTTCTGGTTTAATCCATTCGGAGTCACCTAGTGCAG — lower, 3620 fluorescence intensity (a.u.)
- AAACCATTCGCCCGATTTGATCCACATCACCACTTTGGTTCGGAGTCACCTAGTGCAG — lower, 10400 fluorescence intensity (a.u.)
- GGGAAACGAGTCAAGCTGACGTGTGCAAGAATCTCCTACACGGAGTCACCTAGTGCAG — lower, 13500 fluorescence intensity (a.u.)
- GTAAGTTGAATGATGTCATATATTTAATTTTACGGTAAGTCGGAGTCACCTAGTGCAG — lower, 6940 fluorescence intensity (a.u.)
- AAAATTATTAACTTCTTGTTTCGATCACCCTAATAAATAGCGGAGTCACCTAGTGCAG — higher, 41000 fluorescence intensity (a.u.)
- TACATTATATTCAATTCTAACTTTCGGAAATATTATATAGCGGAGTCACCTAGTGCAG — higher, 26900 fluorescence intensity (a.u.)
- TAATTAAATTGTCATATCACTTCTTAACTTATTGGACTAACGGAGTCACCTAGTGCAG — lower, 3220 fluorescence intensity (a.u.)
- GACGTGGTAAGTTAACTTGGTTAAAATGTGCTGACGTGGTCGGAGTCACCTAGTGCAG — higher, 24700 fluorescence intensity (a.u.)
- CACGGACGCAAGGGGCCTGCTAAGCCTCTACAACGCAGCGCGGAGTCACCTAGTGCAG — higher, 41800 fluorescence intensity (a.u.)
- AATGCTAAGGGACAACGTCAGCGGGTTAGTGCAAGGTAAGCGGAGTCACCTAGTGCAG — lower, 6630 fluorescence intensity (a.u.)
- TGCAGGGGCGCAGCACGGGAGGGTGCTTGACGCATACAAGCGGAGTCACCTAGTGCAG — lower, 4030 fluorescence intensity (a.u.)
